Compound activity deposited in PubChem by Broad Institute.
In the library only some 6.7% were active in any assay of this set; here they are far more common.
Pf Dd2 inh – blocks growth of Plasmodium falciparum Dd2 parasites | 94,000 tested, 2.3% active | activity change, % at 10 µM | P. falciparum Dd2 growth, SYBR Green, 72 h; hits give low values | AID 1159554; in the data active = activity change below about -80%; inconclusive = no clear call, values can overlap the other calls
C diff growth – C. difficile growth inhibition; Clostridium difficile clinical isolate growth, OD600, 24 h; hits give low values; growth activity, negative = inhibition, % at 16 µg/mL (by protocol); AID 1259249; 86,000 tested, 0.25% active;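 active = mean growth activity at or below -80% and every replicate also at or below -80%; inconclusive = mean at or below -80% but some replicate above -80%; inactive = mean growth activity above -80%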;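 note: 0% = DMSO wells and -100% = levofloxacin 16 µg/mL wells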
T cruzi growth-1 – T. cruzi proliferation inhibition; T. cruzi beta-gal in NIH3T3, GalScreen luminescence, 90 h; inhibition, % at 8.34 µM; 77,000 tested, 5.9% active; AID 624255;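 active = mean inhibition above about 93%, with at least 55% of replicates each passing it, limit read from the data, passing the limit was not always enough; inconclusive = only one of those two conditions holds; inactive = neither condition holds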
T cruzi growth-2 – Trypanosoma cruzi proliferation inhibition; 5,600 tested, 72% active; T. cruzi beta-gal in NIH3T3, GalScreen luminescence, 90 h; AID 651739; shares compounds with T cruzi growth-1; inhibition, % at 8.35 µM;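 active = mean replicate inhibition above about 95% and at least 55% of replicates individually reaching it, limit read from the data; inconclusive = only one of the two criteria is met; inactive = neither criterion is met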
T cruzi growth-3 – Trypanosoma cruzi proliferation inhibition | AID 651740 | shares compounds with T cruzi growth-1 | T. cruzi beta-gal in NIH3T3, GalScreen luminescence, 90 h | inhibition, % at 2.09 µM | 5,600 tested, 21% active;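 active = mean inhibition above about 95%, with at least 55% of replicates also reaching it, limit read from the data; inconclusive = meets just one of the two conditions; inactive = meets neither condition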;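 note: plate controls were neutral control median for no effect and positive control median for full effect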
3T3 cytotox – NIH/3T3 (mouse) viability loss. cytotoxicity (signal decrease), % at 8.35 µM. shares compounds with T cruzi growth-1. NIH/3T3 viability, CellTiter-Glo ATP luminescence, 90 h. AID 651742. 5,600 tested, 14% active;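 active = mean signal decrease across replicates above about 35% based on untreated-well scatter, with enough replicates individually passing, limit read from the data; inconclusive = no rule stated though some were filed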;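 note: 0% = median of neutral control wells and 100% = median of positive control wells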
NIH3T3 tox 2 – kills mouse NIH/3T3 fibroblasts | shares compounds with T cruzi growth-1 | NIH/3T3 viability, CellTiter-Glo ATP luminescence, 90 h | inhibition, % at 24.9 µM | 5,600 tested, 56% active;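 active = mean loss of cell viability signal at or above a set limit, and enough replicates individually reaching it; inconclusive = meets only the mean limit or only the replicate share; inactive = meets neither condition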;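 note: 0% = median of neutral control wells and 100% = median of positive control wells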
Active calls of the source: *; ? = inconclusive; . = not tested or not shown; + = active, no number.

SMILES	Pf Dd2 inh	C diff growth	T cruzi growth-1	T cruzi growth-2	T cruzi growth-3	3T3 cytotox	NIH3T3 tox 2
C[C@H]1CN([C@@H](C)CO)C(=O)c2cccc(NS(=O)(=O)c3ccccc3)c2O[C@@H]1CN(C)CC1CCCCC1	-12	-2	64	.	.	.	.
C[C@@H]1CN([C@H](C)CO)C(=O)c2cc(C#Cc3ccccc3)cnc2O[C@@H]1CN(C)C(=O)C1CC1	-62	-2	56	.	.	.	.
OC[C@H]1[C@@H](c2ccc(C#CC3(O)CCCC3)cc2)[C@@H]2CN(Cc3cccnc3)CCCCN12	-21	-5	114*	73	3	4	?
COc1ccc(NC(=O)N(C)C[C@@H]2Oc3c(NC(=O)Nc4ccccc4)cccc3C(=O)N([C@H](C)CO)C[C@@H]2C)cc1	-17	6	8	.	.	.	.
CCC(=O)N[C@@H]1CC[C@H](CCNC(=O)Nc2ccc(C(F)(F)F)cc2)O[C@H]1CO	-53	.	65	.	.	.	.
Cc1ccc(S(=O)(=O)Nc2ccc3c(c2)C(=O)N([C@@H](C)CO)C[C@H](C)[C@H](CN(C)S(=O)(=O)c2ccc(C)cc2)OCCCC[C@H](C)O3)cc1	-68	.	104*	105*	84	-12	-8
C[C@@H]1CN([C@H](C)CO)C(=O)c2cc(NC(=O)Nc3ccc(C(F)(F)F)cc3)ccc2O[C@@H](C)CCCCO[C@H]1CN(C)C(=O)Nc1ccc(C(F)(F)F)cc1	-67	7	90	.	.	.	.
COc1ccc(S(=O)(=O)N(C)C[C@@H]2Oc3ccc(NC(=O)C4CCCCC4)cc3CC(=O)N([C@@H](C)CO)C[C@H]2C)cc1	-41	0	54	.	.	.	.
C[C@H](CO)N1C[C@H](C)[C@@H](CN(C)C(=O)Nc2cccc(F)c2)OCc2cn(nn2)CCCC1=O	5	-4	?	109*	17	31	15
OC[C@@H]1[C@@H](c2ccc(C#Cc3ccccc3F)cc2)[C@H]2CN(CC3CCOCC3)CCCCN12	-68	3	88	.	.	.	.
CCCC#Cc1ccc([C@@H]2[C@@H](CO)N3CCCCN(S(=O)(=O)c4ccccc4C)C[C@H]23)cc1	-55	43	119*	105*	?	14	106*
CC(C)CC#Cc1ccc2c(c1)O[C@@H](CN(C)S(=O)(=O)c1ccc(F)cc1)[C@H](C)CN([C@@H](C)CO)S2(=O)=O	-68	18	.	.	.	.	.
CC(C)NC(=O)Nc1ccc2c(c1)C(=O)N([C@H](C)CO)C[C@H](C)[C@H](CN(C)CC1CC1)OCCCC[C@H](C)O2	-23	-2	-9	.	.	.	.
C[C@@H]1CN([C@H](C)CO)C(=O)Cc2cc(NC(=O)Cn3cnnn3)ccc2O[C@@H]1CN(C)Cc1ccc(C(=O)O)cc1	16	-4	7	.	.	.	.
O=C(Nc1cc(F)ccc1F)N1CCCCN2[C@H](CO)[C@@H](c3ccc(-c4ccncc4)cc3)[C@@H]2C1	-16	13	88	.	.	.	.
C[C@@H]1CN([C@H](C)CO)C(=O)Cc2cc(NC(=O)CCC(F)(F)F)ccc2O[C@@H]1CN(C)Cc1ccc(C(=O)Nc2ccccc2N)cc1	-53	-1	65	.	.	.	.
C[C@@H]1CCCCO[C@H](CN(C)C(=O)Cc2ccccc2)[C@H](C)CN([C@H](C)CO)C(=O)c2cc(NC(=O)Nc3ccccc3)ccc2O1	-84*	.	103*	98*	16	-10	-15
CCC(=O)NC[C@H]1[C@@H](c2ccc(-c3cccc(F)c3)cc2)[C@H](CO)N1C(=O)CC	19	-10	30	.	.	.	.
COCCNC(=O)C[C@@H]1CC[C@H]2[C@H](COc3ccc(NC(=O)c4cc(C)on4)cc3C(=O)N2C)O1	18	2	-25	.	.	.	.
O=C(C[C@H]1CC[C@H]2[C@@H](COC[C@H](O)CN2S(=O)(=O)c2ccc(F)cc2)O1)N[C@H]1CCN(Cc2ccccc2)C1	-25	-4	100*	70	53	-11	-21
C[C@H]1CN([C@@H](C)CO)C(=O)c2cccc(NC(=O)Nc3ccc4c(c3)OCO4)c2O[C@@H]1CN(C)Cc1ccc(Oc2ccccc2)cc1	-15	3	92*	96*	63	-22	-28
COc1ccccc1NC(=O)N1CCCCN2[C@H](C1)[C@H](c1ccc(-c3cccc(C#N)c3)cc1)[C@@H]2CO	11	7	82	.	.	.	.
COc1cccc(C(=O)Nc2ccc3c(c2)C(=O)N(C)[C@H]2CC[C@@H](CC(=O)NCc4ccc(F)cc4)O[C@H]2CO3)c1	-36	-2	97*	105*	16	51*	50*
COc1ccc(NC(=O)N(C)C[C@@H]2Oc3cc(C#CCC(C)C)ccc3S(=O)(=O)N([C@H](C)CO)C[C@@H]2C)cc1	-66	-1	104*	101*	92	27	63*
C[C@H](CO)N1C[C@H](C)[C@H](CN(C)C(=O)Nc2cccc3ccccc23)Oc2ncc(/C=C/c3ccccc3)cc2C1=O	-36	-7	.	.	.	.	.
SMILES	Pf Dd2 inh	C diff growth	T cruzi growth-1	T cruzi growth-2	T cruzi growth-3	3T3 cytotox	NIH3T3 tox 2
O=S(=O)(Cc1ccccc1)N1CCCCN2[C@H](CO)[C@@H](c3ccc(-c4ccccc4)cc3)[C@@H]2C1	-24	-2	114*	102*	103*	?	101*
C[C@H]1CN([C@@H](C)CO)C(=O)Cc2cc(NC(=O)Nc3ccc(C(F)(F)F)cc3)ccc2O[C@@H]1CN(C)S(C)(=O)=O	8	4	-42	.	.	.	.
Cc1noc(C)c1NC(=O)N1C[C@@H](O)COC[C@@H]2O[C@@H](CC(=O)NCC3CC3)CC[C@H]21	.	-6	77	.	.	.	.
COc1ccc(CN(C)C[C@H]2OCCCC[C@H](C)Oc3ccc(NC(=O)C4CCCCC4)cc3C(=O)N([C@H](C)CO)C[C@H]2C)cc1	-53	.	107*	73	35	5	26*
C[C@H](CO)N1C[C@H](C)[C@@H](CN(C)Cc2ccc(Cl)c(Cl)c2)Oc2ccc(N(C)C)cc2CC1=O	-3	8	108*	107*	94	10	103*
O=C(C1CCC1)N1CC(=O)N2[C@H](CO)[C@H](c3ccc(C#CCc4ccccc4)cc3)[C@H]2C1	-13	-15	.	.	.	.	.
C[C@H]1CN([C@@H](C)CO)C(=O)Cc2cc(NC(=O)Cc3cn(C)c4ccccc34)ccc2O[C@@H]1CN(C)C	8	-2	.	.	.	.	.
C[C@H]1CCCCO[C@@H](CN(C)Cc2ccc(C(F)(F)F)cc2)[C@@H](C)CN([C@@H](C)CO)C(=O)c2cc(NC(=O)c3ccccc3)ccc2O1	-59	13	63	.	.	.	.
C[C@@H]1CN([C@@H](C)CO)C(=O)Cc2cc(NC(=O)Cc3ccccc3)ccc2O[C@@H]1CN(C)Cc1ccccc1	-27	-6	57	.	.	.	.
C[C@H](CO)N1C[C@H](C)[C@H](CN(C)Cc2ccc3c(c2)OCO3)OCCCC[C@H](C)Oc2ccc(NC(=O)Nc3ccc4c(c3)OCO4)cc2C1=O	-3	.	.	.	.	.	.
CCCC(=O)Nc1ccc2c(c1)C(=O)N(C)C[C@@H](OC)[C@@H](C)CN(C(=O)C1CCCC1)[C@@H](C)CO2	-12	0	-12	.	.	.	.
CCCC#Cc1ccc(CC[C@H]2O[C@H]3CC[C@@H](CO)O[C@H]3C[C@H]2NC(=O)c2cnccn2)cc1	-13	9	.	.	.	.	.
COc1cccc(CN2CCCCN3[C@@H](CO)[C@@H](c4ccc(C#Cc5cccnc5)cc4)[C@@H]3C2)c1	-73	-5	118*	104*	?	27	104*
